# Activity calls are given as the source filed them. The calls were made as follows: active = hit-call score of the fitted dose curve at least 0.9, where 1 is the maximum; inactive = score below 0.9.
# Experiments:
# [1] = read-out: Tissue Factor, F3 (gene 2152); test: BSK_CASM3C_TissueFactor: BioMAP Diversity Plus: CASM3C Assay for Tissue Factor Biomarker Activity (AID 2283052); settings: primary human coronary artery smooth muscle cells; actives raise or lower the signal;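 also: cell surface tissue factor protein level read by ELISA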
# [2] = read-out: Interferon-gamma inducible Protein 10 (IP10), CXCL10 (gene 3627); test: BSK_hDFCGF_IP10: BioMAP Diversity Plus: hDFCGF Assay for Interferon-gamma inducible Protein 10 (IP10) Biomarker Activity (AID 2283053); settings: primary human foreskin fibroblasts; actives raise or lower the signal
# Outline: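 Primary human foreskin fibroblasts exposed to chemicals for 24 h. IP-10 measured by ELISA; changes fitted bidirectionally against DMSO baseline.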
# [3] = read-out: Urokinase-type plasminogen activator receptor (uPAR), PLAUR (gene 5329); test: BSK_CASM3C_uPAR: BioMAP Diversity Plus: CASM3C Assay for Urokinase-type plasminogen activator receptor (uPAR) Biomarker Activity (AID 2283054); settings: primary human coronary artery smooth muscle cells; actives raise or lower the signal;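 also: cell-surface uPAR protein level quantified by ELISA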
# [4] = read-out: Vascular cell adhesion molecule 1 (VCAM1), VCAM1 (gene 7412); test: BSK_CASM3C_VCAM1: BioMAP Diversity Plus: CASM3C Assay for Vascular cell adhesion molecule 1 (VCAM1) Biomarker Activity (AID 2283055); settings: primary human coronary artery smooth muscle cells; actives raise or lower the signal;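 also: VCAM-1 protein level quantified by ELISA on the cells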
# [5] = read-out: Collagen III, COL3A1 (gene 1281); test: BSK_hDFCGF_CollagenIII: BioMAP Diversity Plus: hDFCGF Assay for Collagen III Biomarker Activity (AID 2283056); settings: primary human foreskin fibroblasts; actives raise or lower the signal
# Outline: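 Response relative to DMSO, fitted in both directions, reflects ELISA-measured collagen III in human primary skin fibroblasts 24 h after compound addition.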
# [6] = read-out: Epidermal growth factor receptor (EGFR), EGFR (gene 1956); test: BSK_hDFCGF_EGFR: BioMAP Diversity Plus: hDFCGF Assay for Epidermal growth factor receptor (EGFR) Biomarker Activity (AID 2283057); settings: primary human foreskin fibroblasts; actives raise or lower the signal
# Outline: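 Primary human foreskin fibroblasts (hDFCGF system), sampled 24 h after dosing; EGFR quantified by ELISA. Bidirectional fit relative to DMSO baseline; SRB total-protein staining in parallel cultures for cytotoxicity.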
# [7] = read-out: Interleukin-8 (IL8), CXCL8 (gene 3576); test: BSK_hDFCGF_IL8: BioMAP Diversity Plus: hDFCGF Assay for Interleukin-8 (IL8) Biomarker Activity (AID 2283058); settings: primary human foreskin fibroblasts; actives raise or lower the signal
# Outline: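 Fibroblast monolayers (human foreskin, hDFCGF) received test chemical for 24 h before ELISA detection of IL-8; either increases or decreases relative to DMSO count as activity.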
# [8] = BSK_hDFCGF_Proliferation: Cell Proliferation Assessment in the BioMAP Diversity Plus: hDFCGF Assay (AID 2283059); settings: primary human foreskin fibroblasts;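 also: curves fitted for both rise and fall of signal versus DMSO baseline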
# Outline: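 Primary human foreskin fibroblasts, sub-confluent; […]; 10% TCA fix, 0.1% SRB stain, A560 total protein. Gain/loss fitted bidirectionally vs DMSO control.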
# [9] = read-out: Macrophage colony-stimulating factor (MCSF), CSF1 (gene 1435); test: BSK_hDFCGF_MCSF: BioMAP Diversity Plus: hDFCGF Assay for Macrophage colony-stimulating factor (MCSF) Biomarker Activity (AID 2283060); settings: primary human foreskin fibroblasts; actives raise or lower the signal
# Outline: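 fibroblasts (human foreskin, primary), 24 h post-dose; M-CSF by ELISA; bidirectional fit, DMSO = baseline.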
# [10] = BSK_hDFCGF_SRB: Viability Assessment in the BioMAP Diversity Plus: hDFCGF Assay (AID 2283061); settings: primary human foreskin fibroblasts;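 also: cells exposed to compound for 24 h before the read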
# Outline: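 SRB-based viability read on primary human skin fibroblasts at 24 h: TCA fixation, 0.1% dye, 560 nm. Gain or loss of signal is fitted against the DMSO negative control.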
# [11] = read-out: TIMP metallopeptidase inhibitor 1 (TIMP1), TIMP1 (gene 7076); test: BSK_hDFCGF_TIMP1: BioMAP Diversity Plus: hDFCGF Assay for TIMP metallopeptidase inhibitor 1 (TIMP1) Biomarker Activity (AID 2283062); settings: primary human foreskin fibroblasts; actives raise or lower the signal
# Outline: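 Bidirectional curve fitting against DMSO baseline yielded this endpoint, based on ELISA detection of TIMP-1 in primary human foreskin fibroblasts exposed to compound for 24 h.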
# [12] = read-out: Monokine induced gamma interferon (MIG), CXCL9 (gene 4283); test: BSK_hDFCGF_MIG: BioMAP Diversity Plus: hDFCGF Assay for Monokine induced gamma interferon (MIG) Biomarker Activity (AID 2283063); settings: primary human foreskin fibroblasts; actives raise or lower the signal
# Outline: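 Endpoint derived by bidirectional fitting relative to DMSO; MIG quantified via ELISA in primary human foreskin fibroblasts harvested 24 h after dosing.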
# [13] = read-out: Matrix Metallopeptidase 1 (MMP1), MMP1 (gene 4312); test: BSK_hDFCGF_MMP1: BioMAP Diversity Plus: hDFCGF Assay for Matrix Metallopeptidase 1 (MMP1) Biomarker Activity (AID 2283064); settings: primary human foreskin fibroblasts; actives raise or lower the signal
# Outline: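 Primary human foreskin fibroblasts exposed to chemicals for 24 h; MMP1 measured by ELISA. Cytotoxicity tracked by SRB staining in parallel cultures; bidirectional fit relative to DMSO.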
# [14] = read-out: Vascular cell adhesion molecule 1 (VCAM1), VCAM1 (gene 7412); test: BSK_hDFCGF_VCAM1: BioMAP Diversity Plus: hDFCGF Assay for Vascular cell adhesion molecule 1 (VCAM1) Biomarker Activity (AID 2283065); settings: primary human foreskin fibroblasts; actives raise or lower the signal
# Outline: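 Measured after 24 h chemical treatment of primary human skin fibroblasts, VCAM-1 was detected by ELISA and concentration-response analysed in both directions versus DMSO vehicle.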
# [15] = read-out: Plasminogen activator inhibitor-1 (PAI1), SERPINE1 (gene 5054); test: BSK_hDFCGF_PAI1: BioMAP Diversity Plus: hDFCGF Assay for Plasminogen activator inhibitor-1 (PAI1) Biomarker Activity (AID 2283066); settings: primary human foreskin fibroblasts; actives raise or lower the signal
# Outline: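 Human foreskin fibroblast primary cells, 24 h chemical exposure; PAI-1 measured by ELISA. Bidirectional fitting relative to DMSO; parallel cultures stained with SRB for total protein to flag overt cytotoxicity.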
# [16] = read-out: Intercellular Adhesion Molecule 1 (ICAM1), ICAM1 (gene 3383); test: BSK_KF3CT_ICAM1: BioMAP Diversity Plus: KF3CT Assay for Intercellular Adhesion Molecule 1 (ICAM1) Biomarker Activity (AID 2283067); settings: primary human keratinocytes with fibroblasts; actives raise or lower the signal
# Outline: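 Bidirectional curve fitting against a DMSO baseline was applied to ICAM-1 ELISA signal from primary human skin co-cultures harvested 24 h after treatment, with SRB staining of parallel wells for overt cytotoxicity.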
# [17] = read-out: Interferon-gamma inducible Protein 10 (IP10), CXCL10 (gene 3627); test: BSK_KF3CT_IP10: BioMAP Diversity Plus: KF3CT Assay for Interferon-gamma inducible Protein 10 (IP10) Biomarker Activity (AID 2283068); settings: primary human keratinocytes with fibroblasts; actives raise or lower the signal
# Outline: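 In a primary skin co-culture of keratinocytes and fibroblasts, IP-10 is quantified by ELISA at 24 h after dosing. SRB staining of parallel wells monitors overt toxicity. Curves are fitted both directions against DMSO.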
# [18] = BSK_KF3CT_SRB: Viability Assessment in the BioMAP Diversity Plus: KF3CT Assay (AID 2283069); settings: primary human keratinocytes with fibroblasts;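 also: total protein by sulforhodamine B staining as a cytotoxicity measure; fitted for both signal gain and loss against DMSO baseline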
# Outline: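 Human keratinocyte and foreskin fibroblast co-culture exposed to chemical for 24 h. Total protein measured in parallel cultures by 0.1% sulforhodamine B staining after 10% TCA fixation, read at 560 nm; bidirectional fit relative to DMSO.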
# [19] = read-out: Interleukin-1 alpha (IL1a), IL1A (gene 3552); test: BSK_KF3CT_IL1a: BioMAP Diversity Plus: KF3CT Assay for Interleukin-1 alpha (IL1a) Biomarker Activity (AID 2283070); settings: primary human keratinocytes with fibroblasts; actives raise or lower the signal
# Outline: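 Primary human keratinocyte plus foreskin fibroblast co-culture, dosed and measured at 24 h in 96-well plates. IL-1a level quantified by ELISA; bidirectional fit relative to DMSO.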
# [20] = read-out: TIMP metallopeptidase inhibitor 2 (TIMP2), TIMP2 (gene 7077); test: BSK_KF3CT_TIMP2: BioMAP Diversity Plus: KF3CT Assay for TIMP metallopeptidase inhibitor 2 (TIMP2) Biomarker Activity (AID 2283071); settings: primary human keratinocytes with fibroblasts; actives raise or lower the signal
# Outline: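 Co-culture of human primary keratinocytes and foreskin fibroblasts, measured 24 h after chemical dosing. TIMP-2 quantified by ELISA and fitted in both directions relative to DMSO. Cytotoxicity checked in parallel cultures by SRB total-protein staining.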
smiles,measurement,setting,value
CCCCCCC(CCCCCCCCCCC(=O)OCC(COC(C)=O)OC(C)=O)OC(C)=O (configuration not stated),outcome,[1],inactive
same,outcome,[2],inactive
same,outcome,[3],inactive
same,outcome,[4],inactive
same,AC50,[5],2.73 µM (active)
same,outcome,[6],inactive
same,outcome,[7],inactive
same,AC50,[8],3.11 µM (active)
same,outcome,[9],inactive
same,outcome,[10],inactive
same,outcome,[11],inactive
same,outcome,[12],inactive
same,outcome,[13],inactive
same,outcome,[14],inactive
same,AC50,[15],0.818 µM (active)
same,outcome,[16],inactive
same,outcome,[17],inactive
same,outcome,[18],inactive
same,outcome,[19],inactive
same,outcome,[20],inactive
CC(C)NCC(O)c1ccc(O)c(O)c1 (configuration not stated),outcome,[1],inactive
same,outcome,[2],inactive
same,outcome,[3],inactive
same,outcome,[4],inactive
same,outcome,[5],inactive
same,outcome,[6],inactive
same,outcome,[7],inactive
same,AC50,[8],26.4 µM (active)
same,outcome,[9],inactive
same,outcome,[10],inactive
same,outcome,[11],inactive
same,outcome,[12],inactive
same,outcome,[13],inactive
same,outcome,[14],inactive
same,outcome,[15],inactive
same,outcome,[16],inactive
same,outcome,[17],inactive
same,outcome,[18],inactive
same,outcome,[19],inactive
same,outcome,[20],inactive
CN(C)C(=O)NC1(c2ccccc2)CCN(CCC[C@]2(c3ccc(Cl)c(Cl)c3)CCCN(C(=O)c3ccccc3)C2)CC1,outcome,[1],inactive
same,outcome,[2],inactive
same,outcome,[3],inactive
same,outcome,[4],inactive
same,outcome,[5],inactive
same,outcome,[6],inactive
same,outcome,[7],inactive
same,AC50,[8],6.29 µM (active)
same,outcome,[9],inactive
same,outcome,[10],inactive
same,outcome,[12],inactive
same,outcome,[13],inactive
same,outcome,[14],inactive
same,outcome,[15],inactive
same,outcome,[16],inactive
same,outcome,[17],inactive
same,outcome,[18],inactive
same,outcome,[19],inactive
NCCOCCOCCN,outcome,[1],inactive
same,outcome,[2],inactive
same,outcome,[3],inactive
same,outcome,[4],inactive
same,outcome,[5],inactive
same,outcome,[6],inactive
same,outcome,[7],inactive
same,AC50,[8],14.6 µM (active)
same,outcome,[9],inactive
same,outcome,[10],inactive
same,outcome,[11],inactive
same,outcome,[12],inactive
same,outcome,[13],inactive
same,outcome,[14],inactive
same,outcome,[16],inactive
same,outcome,[17],inactive
same,outcome,[18],inactive
same,outcome,[19],inactive
C/C=C/c1ccc(OC)cc1,outcome,[1],inactive
same,outcome,[2],inactive
same,outcome,[3],inactive
same,outcome,[4],inactive
same,outcome,[5],inactive
same,outcome,[6],inactive
same,outcome,[7],inactive
same,outcome,[8],inactive
same,outcome,[9],inactive
same,outcome,[10],inactive
same,outcome,[12],inactive
same,outcome,[13],inactive
same,outcome,[14],inactive
same,outcome,[15],inactive
same,outcome,[16],inactive
same,outcome,[17],inactive
same,outcome,[18],inactive
same,outcome,[19],inactive
CC(N)=O,outcome,[1],inactive
same,outcome,[2],inactive
same,outcome,[3],inactive
same,outcome,[4],inactive
same,outcome,[5],inactive
same,outcome,[6],inactive
same,outcome,[7],inactive
same,outcome,[8],inactive
same,outcome,[9],inactive
same,outcome,[10],inactive
same,outcome,[11],inactive
same,outcome,[12],inactive
same,outcome,[13],inactive
same,outcome,[14],inactive
same,outcome,[15],inactive
same,outcome,[16],inactive
same,outcome,[17],inactive
same,outcome,[18],inactive
same,outcome,[19],inactive
same,outcome,[20],inactive
NC1CCCCC1,outcome,[1],inactive
same,outcome,[2],inactive
same,outcome,[3],inactive
same,outcome,[4],inactive
same,outcome,[5],inactive
same,outcome,[6],inactive
same,outcome,[7],inactive
same,outcome,[8],inactive
same,outcome,[9],inactive
same,outcome,[10],inactive
same,outcome,[12],inactive
same,outcome,[13],inactive
same,outcome,[14],inactive
same,outcome,[15],inactive
same,outcome,[16],inactive
same,outcome,[17],inactive
same,outcome,[18],inactive
same,outcome,[19],inactive
